Consider 9 sequences from paper PMC8384837, “Expanding the binding specificity for RNA recognition by a PUF domain”.

Numbering of substitutions follows the chain as printed.

Assay in all cases: yeast three-hybrid, YBZ-1, SC-Leu-His + 0.5 mM 3-AT, 4 days
Holding throughout (conditions): tags: N-Gal4 AD-HA kept; label: inside an RPR1-promoter hybrid RNA with tandem MS2 sites; ssRNA

One experiment concerns the target PUM1 PUF domain R8-SFK (Homo sapiens, UniProt Q14671 828-1176, N1122S;Y1123F;Q1126K). In a few lines:
(§1)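 Pumilio-1 PUF domain libraries, randomized at the three base-contacting residues of each repeat, were co-expressed with matching RNA elements from a centromeric plasmid in strain YBZ-1, which carries a LexA–MS2 coat fusion and a HIS3 reporter. Transformants grew for four days on SC-Leu (input) or on SC-Leu-His + 0.5 mM 3-AT (selection), and the repeat regions were PCR-amplified and Illumina-sequenced. The interaction score is the log change in variant frequency from input to selection. That logarithm is base 2, with a pseudocount of 1 where a variant was absent.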

The target of another experiment is T1, PUM1 PUF domain R6-SRR (Homo sapiens, UniProt Q14671 828-1176, N1043S;Y1044R;Q1047R).
T1 sequence: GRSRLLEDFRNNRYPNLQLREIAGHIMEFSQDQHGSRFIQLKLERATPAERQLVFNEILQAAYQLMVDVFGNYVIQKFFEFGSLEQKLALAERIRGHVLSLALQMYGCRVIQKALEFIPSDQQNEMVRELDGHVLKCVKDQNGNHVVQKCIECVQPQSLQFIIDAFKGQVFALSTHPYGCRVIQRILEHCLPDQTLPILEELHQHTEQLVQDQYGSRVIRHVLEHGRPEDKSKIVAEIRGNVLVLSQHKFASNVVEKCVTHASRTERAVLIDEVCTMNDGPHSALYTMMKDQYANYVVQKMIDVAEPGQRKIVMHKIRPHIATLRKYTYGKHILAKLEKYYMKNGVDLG
In a few lines: as §1

For a further experiment, the target named is T2, PUM1 PUF domain R6-LFV (Homo sapiens, UniProt Q14671 828-1176, N1043L;Y1044F;Q1047V).
T2 sequence: T1 sequence with S216L, R217F, R220V
The procedure, abridged:
as §1

Another experiment concerns the target T3, PUM1 PUF domain R6-AYG (Homo sapiens, UniProt Q14671 828-1176, N1043A;Q1047G).
T3 sequence: T1 sequence with S216A, R217Y, R220G
In a few lines: as §1

In another experiment the target is PUM1 PUF domain R5-SGR (Homo sapiens, UniProt Q14671 828-1176, C1007S;R1008G;Q1011R). In a few lines:
as §1

A further experiment concerns the target PUM1 PUF domain R8-SRR (Homo sapiens, UniProt Q14671 828-1176, N1122S;Y1123R;Q1126R). The procedure, abridged: as §1
The target of a further experiment is PUM1 PUF domain R5-FRS (Homo sapiens, UniProt Q14671 828-1176, C1007F;Q1011S). In a few lines:
as §1

Another experiment has as its target PUM1 PUF domain R7-NPR (Homo sapiens, UniProt Q14671 828-1176, S1079N;N1080P;E1083R). The procedure, abridged: as §1
The target of a further experiment is PUM1 PUF domain R5-WRD (Homo sapiens, UniProt Q14671 828-1176, C1007W;Q1011D). The procedure, abridged:
as §1

In the next experiment the target is PUM1 PUF domain R7-TTG (Homo sapiens, UniProt Q14671 828-1176, S1079T;N1080T;E1083G). The procedure, abridged:
as §1

“GGCUAGAACUAGUGGAUCCCCCGGCGCCCGGCGGCUCGAGCCCGGGUAAGGGUAAAUAGUCUGCAUGCCGCCGGGCGCCAUGCCUGCAGGUCGACUCUAGAAAACAUG”: the binding signal with PUM1 PUF domain R8-SFK is 2.09 log2 enrichment (interaction score).

Take “GGCUAGAACUAGUGGAUCCCCCGGCGCCCGGCGGCUCGAGCCCGGGUAAGUGCAAAUAGUCUGCAUGCCGCCGGGCGCCAUGCCUGCAGGUCGACUCUAGAAAACAUG”: the binding signal with PUM1 PUF domain R6-SRR was 3.26 log2 enrichment (interaction score).

“GGCUAGAACUAGUGGAUCCCCCGGCGCCCGGCGGCUCGAGCCCGGGUAAGUGAAAAUAGUCUGCAUGCCGCCGGGCGCCAUGCCUGCAGGUCGACUCUAGAAAACAUG”: the binding signal with PUM1 PUF domain R6-LFV is 5.6 log2 enrichment (interaction score); with PUM1 PUF domain R6-AYG it was 2.71 log2 enrichment (interaction score).

For the sequence “GGCUAGAACUAGUGGAUCCCCCGGCGCCCGGCGGCUCGAGCCCGGGUAAGUGUAAAUAGUCUGCAUGCCGCCGGGCGCCAUGCCUGCAGGUCGACUCUAGAAAACAUG”, the binding signal was 1.55 log2 enrichment (interaction score) with PUM1 PUF domain R5-SGR; 1.78 log2 enrichment (interaction score) with PUM1 PUF domain R8-SRR; 3.04 log2 enrichment (interaction score) with PUM1 PUF domain R6-SRR; 0.74 log2 enrichment (interaction score) with PUM1 PUF domain R5-FRS; 1.05 log2 enrichment (interaction score) in the experiment with PUM1 PUF domain R6-AYG; 5.06 log2 enrichment (interaction score) in the experiment with PUM1 PUF domain R8-SFK.

In the case of “GGCUAGAACUAGUGGAUCCCCCGGCGCCCGGCGGCUCGAGCCCGGGUAAGUCUAAAUAGUCUGCAUGCCGCCGGGCGCCAUGCCUGCAGGUCGACUCUAGAAAACAUG”, the binding signal in the experiment with PUM1 PUF domain R7-NPR was 0.79 log2 enrichment (interaction score).

“GGCUAGAACUAGUGGAUCCCCCGGCGCCCGGCGGCUCGAGCCCGGGUAAGUGUUAAUAGUCUGCAUGCCGCCGGGCGCCAUGCCUGCAGGUCGACUCUAGAAAACAUG”: the binding signal with PUM1 PUF domain R5-SGR was 0.78 log2 enrichment (interaction score); with PUM1 PUF domain R5-FRS, 3.13 log2 enrichment (interaction score); with PUM1 PUF domain R5-WRD it was 2.27 log2 enrichment (interaction score).

In the case of “GGCUAGAACUAGUGGAUCCCCCGGCGCCCGGCGGCUCGAGCCCGGGUAAGUGUCAAUAGUCUGCAUGCCGCCGGGCGCCAUGCCUGCAGGUCGACUCUAGAAAACAUG”, the binding signal with PUM1 PUF domain R5-SGR was 6.98 log2 enrichment (interaction score); in the experiment with PUM1 PUF domain R5-FRS, 2.38 log2 enrichment (interaction score).

On to “GGCUAGAACUAGUGGAUCCCCCGGCGCCCGGCGGCUCGAGCCCGGGUAAGUUUAAAUAGUCUGCAUGCCGCCGGGCGCCAUGCCUGCAGGUCGACUCUAGAAAACAUG”, for which the binding signal is 5.02 log2 enrichment (interaction score) with PUM1 PUF domain R7-NPR and 3.76 log2 enrichment (interaction score) with PUM1 PUF domain R7-TTG.

As to “GGCUAGAACUAGUGGAUCCCCCGGCGCCCGGCGGCUCGAGCCCGGGUAAGCGUAAAUAGUCUGCAUGCCGCCGGGCGCCAUGCCUGCAGGUCGACUCUAGAAAACAUG”, the binding signal in the experiment with PUM1 PUF domain R8-SRR is 2.8 log2 enrichment (interaction score); in the experiment with PUM1 PUF domain R8-SFK, 5.53 log2 enrichment (interaction score).
